Bioassay records: PubChem, National Center for Advancing Translational Sciences (NCATS)
The list is not random: actives were taken first. Their share in the collection is about 12%.
HP1b binding inh: HTS for Inhibitors of HP1-beta Chromodomain Interactions with Methylated Histone Tails; Chromobox protein homolog 1 (Homo sapiens), P83916; AlphaScreen HP1-beta / biotin-H3K9me3 peptide binding; Potency, µM (top dose mostly 114 µM), without a hit: top-dose activity change, negative = inhibition, actives largely listed as inhibitors; actives 0.56% (n = 390,000); AID 540317, 2011; also: potency is read from the fitted curve at half-maximal effect; nearly all actives have a fitted effect of over 70% in size
Target sequence (P83916 whole entry, looked up): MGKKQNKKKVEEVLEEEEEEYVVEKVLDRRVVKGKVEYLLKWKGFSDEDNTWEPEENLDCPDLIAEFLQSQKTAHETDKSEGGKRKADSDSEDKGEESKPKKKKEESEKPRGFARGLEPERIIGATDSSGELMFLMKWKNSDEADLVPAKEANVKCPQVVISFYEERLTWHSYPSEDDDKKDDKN
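HP1-beta protein (50 nM final) preincubated 30 min at room temperature with biotinylated H3(1-18)K9me3 peptide (50 nM) in PBS pH 7.4, 0.01% Tween-20, then compound added for 30 min. AlphaScreen streptavidin donor/nickel chelate acceptor beads (10 ug/mL final), 30 min dark, luminescence read.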
PLK1 PBD block: qHTS for Inhibitors of PLK1-PDB (polo-like kinase 1 - polo-box domain): Primary Screen; Serine/threonine-protein kinase PLK1 (Homo sapiens), P53350; Plk1 PBD binding of FITC phosphopeptide, fluorescence polarization; Potency, µM, for inactives: max response, negative = inhibition, most hits filed as inhibitors; actives 2.8% (n = 360,000); also: potency is read from the fitted curve at half-maximal effect; series mostly up to about 57 µM; % is scaled to controls: 0 for no effect and ±100 for the full control effect; nearly all actives have a fitted effect of over 65% in size
PI5P4Ka inh: qHTS for Inhibitors of phosphatidylinositol 5-phosphate 4-kinase (PI5P4K). Phosphatidylinositol 5-phosphate 4-kinase type-2 alpha (Homo sapiens), P48426. PI5P4Kalpha enzyme, ADP-Glo luminescence, 60 min; stronger effect = lower value. max response, %. actives 1.2% (n = 330,000). AID 652105, 2013; active = max response of -50% or lower; inconclusive = between -30% and -50%; inactive = -30% or higher; also: value at the top dose of about 77 µM; % is scaled to controls: 0 for no effect and ±100 for the full control effect
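Quantitative HTS of the MLSMR library against PI5P4Kalpha with substrate. ATP added last at 5 microM final; room temperature, 60 minutes. Remaining ATP depleted, ADP converted and read as luminescence.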
G9a block: qHTS Assay for Inhibitors of Histone Lysine Methyltransferase G9a. Histone-lysine N-methyltransferase EHMT2 (Homo sapiens), Q96KQ7. G9a H3K9 monomethylation, AlphaScreen, 2 h. Potency, µM (highest dose often 102 µM), for the others: top-dose activity, negative = inhibition, usual class: inhibitors. actives 8.8% (n = 350,000). AID 504332, 2011; also: potency is read from the fitted curve at half-maximal effect; % is scaled to controls: 0 for no effect and ±100 for the full control effect; nearly all actives have a fitted effect of over 75% in size
Target sequence (Q96KQ7 913-1193 limits assumed): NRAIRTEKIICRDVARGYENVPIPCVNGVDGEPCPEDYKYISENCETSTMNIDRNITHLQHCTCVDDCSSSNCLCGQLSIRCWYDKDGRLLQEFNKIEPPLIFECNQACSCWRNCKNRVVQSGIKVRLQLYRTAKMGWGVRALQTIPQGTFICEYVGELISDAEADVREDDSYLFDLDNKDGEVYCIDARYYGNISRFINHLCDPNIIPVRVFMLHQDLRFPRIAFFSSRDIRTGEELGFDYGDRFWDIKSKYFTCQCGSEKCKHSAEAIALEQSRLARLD
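Signal arises when biotinylated H3K9 peptide, once monomethylated, bridges streptavidin donor and antibody-captured acceptor beads. Enzyme at 20 nM was preincubated 15 min with test compounds; peptide 500 nM and SAM 20 uM then reacted for 2 h.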
BAZ2B block: qHTS Assay for Inhibitors of BAZ2B | Bromodomain adjacent to zinc finger domain protein 2B (Homo sapiens), Q9UIF8 | actives 4.4% (n = 360,000) | AlphaScreen BAZ2B-H3K14Ac peptide displacement | Potency, µM (highest dose often 114 µM), inactives show at the top dose activity change, negative = inhibition, hits mostly inhibitors; also: potency is read from the fitted curve at half-maximal effect; % is scaled to controls: 0 for no effect and ±100 for the full control effect; nearly all actives have a fitted effect of over 60% in size
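AlphaScreen luminescence quantifies BAZ2B engagement of H3K14Ac peptide; the protein and biotinylated peptide are both at 50 nM final, buffer PBS pH 7.4 with 0.01% Tween-20, all steps at room temperature.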
JMJD2A Tudor inh: qHTS Assay for Inhibitors of JMJD2A-Tudor Domain; actives 4.4% (n = 390,000); AlphaScreen JMJD2A-Tudor / H3K4me3 peptide binding; Potency, µM (highest dose often 114 µM), inactives show top-dose activity change, negative = inhibition, actives largely listed as inhibitors; Lysine-specific demethylase 4A (Homo sapiens), O75164; also: potency is read from the fitted curve at half-maximal effect; % is scaled to controls: 0 for no effect and ±100 for the full control effect; nearly all actives have a fitted effect of over 50% in size
ADP-Glo interf: qHTS for Inhibitors of PI5P4K: ADP-Glo counter assay | shares compounds with PI5P4Ka inh | AID 743285, 2014 | Potency, µM (highest dose often 76.9 µM), for inactives: at the top dose activity change, negative = inhibition, actives largely listed as inhibitors | 1,100 tested, under 10 active | ADP-Glo detection counter-screen, luciferase luminescence, no enzyme
The depositor's hits bear a star; ? = inconclusive; · = no result given; [ ] = dose if it differs, or a comment. Unless noted, calls follow the shape of the dose curve; as a rule, active = well fitted curve in the direction sought with a large enough effect; inconclusive = small, poorly fitted or top-dose-only effect, or another doubt; inactive = no such curve, though single readings can be large; an effect the other way counts as inactive or inconclusive.

SMILES	HP1b binding inh	PLK1 PBD block	PI5P4Ka inh	G9a block	BAZ2B block	JMJD2A Tudor inh	ADP-Glo interf
COc1ccc(OCc2cc(C(=O)N3CCOCC3)no2)c(Cl)c1	47%	-13%	0	12%	0%	3%	·
CCCn1c(N)c(N(CCOC)C(=O)c2cc(-c3ccco3)nc3ccccc23)c(=O)[nH]c1=O	14%	-17%	-52*	40µM*	?	?	-6%
CCOC(=O)c1c(-c2ccsc2)csc1N	-22%	-10%	4	48%[59 µM]	15%	?	·
O=C(Nc1cccc2cccnc12)c1csc(COCCO)n1	·	-13%	-28	·	·	·	-7%
Fc1ccc(Nc2nc(NCc3ccco3)c3ccccc3n2)cc1	-15%	-11%	·	·	?	50µM*	-2%
CC(=O)c1ccc(S(=O)(=O)N2CCN(CC#N)CC2)cc1	24%	-4%	2	?	1%	-14%	·
Cc1ccc(NC(=O)CN(C)C(=O)c2cc(-c3ccco3)nc3ccccc23)cc1	50µM*	?	-95*	32µM*	45µM*	20µM*	-8%
O=S(=O)(NCCCc1ccccc1)c1ccccc1	44%	-8%	2	39%	8%	6%	·
O=C(Nc1ccc(NC(=O)c2ccncc2)cc1)c1ccncc1	·	·	·	19%	2%	·	·
CCN(CC)CCCCCC(=O)Nc1ccccc1C(=O)Nc1ccccc1	16%	0%	-19	0%	?	-10%	-4%
CCC/C(C#Cc1ccsc1)=C1/c2ccccc2C(=O)N1c1ccccc1	31%	-19%	0	·	·	-6%	·
COCCNc1ncnc2c1ncn2[C@H]1CN(Cc2ccc(-c3ccccc3)cc2)C[C@@H](CO)O1	·	-14%	1	·	·	·	·
COc1ccccc1CNc1nc(NCc2cccc(OC)c2OC)c2sccc2n1	·	-6%	·	·	·	·	3%
CC(C)NC(=O)c1onc(CSc2ccccc2F)c1C(=O)O	-2%	-21%	-66*	16%[0.501 µM]	-38%	?	0%
CNC1CCCN(c2c(F)cc3c(=O)c(C(=O)O)cn(C4CC4)c3c2OC)C1 (configuration not stated)	·	·	·	5%[12.7 µM]	·	·	·
COc1ccccc1CNc1nc(NC(C)C)nc2cc(-c3ccccc3)sc12	·	3%	·	·	·	·	-9%
CN(Cc1ccccc1)C(=O)CSc1nc2ccccc2n1Cc1ccccc1F	48%	·	·	0%[12.7 µM]	-9%	2%	·
O=C(N/N=C/c1cccnc1)C(O)(c1ccccc1)c1ccccc1	11%	-6%	-2	2%[59 µM]	-2%	-4%	·
COc1ccccc1CNc1nc(NCc2ccccc2)nc2ccsc12	·	-1%	·	·	·	·	-8%
COc1cc(NC(=O)c2cnc3c(-c4ccc(F)cc4)c(C)nn3c2C)cc(OC)c1	31%	·	·	7%[59 µM]	-4%	-19%	·
COC(=O)CC1C(C)(C)C(OC(C)=O)[C@@]2(O)C=C3C4CC(=O)OC(c5ccoc5)[C@]4(C)CCC3[C@@]1(C)C2=O (some centres not stated)	·	·	·	-39%[2.33 µM]	·	·	·
Cc1ccc(O/C=C2/Nn3c(nnc3-c3cc(-c4ccccc4)n[nH]3)S2)cc1	7%[57 µM]	·	·	·	·	-15%[57.1 µM]	·
COc1ccccc1NC(=O)Nc1nc(CC(=O)Nc2cc(F)ccc2F)cs1	-17%	-6%	-52*	32µM*	-37%	-34%	3%
CC1CCc2sc(C(=O)N3CCC(C(N)=O)CC3)cc2C1 (configuration not stated)	45%	3%	-2	-11%[12.7 µM]	-2%	5%	·
